# Results published in PMC5540273 (PLoS ONE, 2017).
# Columns and labels:
# Conditions in all cases: concentration: 1 μM, replicates: in singlicate; n = 1
# [1] = test system: CSNK1G1
# [2] = test system: CSNK1G2
# [3] = test system: CSNK1G3
# [4] = test system: CSNK2A1
# [5] = test system: CSNK2A2
# [6] = test system: T1, CTK
# T1 construct: gene MATK
# [7] = test system: DAPK1
# [8] = test system: DAPK2
# [9] = test system: DAPK3
# [10] = test system: T2, DCAMKL1
# T2 construct: gene DCLK1
# [11] = test system: T3, DCAMKL2
# T3 construct: gene DCLK2
# [12] = test system: T4, DCAMKL3
# T4 construct: gene DCLK3
# [13] = test system: DDR1
# [14] = test system: DDR2
# [15] = test system: T5, DLK
# T5 construct: gene MAP3K12
# [16] = test system: T6, DMPK2
# T6 construct: gene CDC42BPG
# [17] = test system: DMPK
# [18] = test system: T7, DRAK1
# T7 construct: gene STK17A
# [19] = test system: T8, DRAK2
# T8 construct: gene STK17B
# [20] = test system: DYRK1A
# 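Also: KINOMEscan kinase panel screen.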
SMILES,%Inh [1],%Inh [2],%Inh [3],%Inh [4],%Inh [5],%Inh [6],%Inh [7],%Inh [8],%Inh [9],%Inh [10],%Inh [11],%Inh [12],%Inh [13],%Inh [14],%Inh [15],%Inh [16],%Inh [17],%Inh [18],%Inh [19],%Inh [20]
Nc1ncnc2scc(-c3ccc(NC(=O)Cc4cc(F)ccc4F)cc3)c12.O=C(O)C(F)(F)F [SB-731254-M],26%,36%,40%,13%,14%,67%,0%,100%,100%,27%,11%,16%,58%,24%,0%,23%,6%,3%,10%,12%
CS(=O)(=O)c1cccc(CNc2nc(Nc3ccc4c(c3)CCC(=O)N4)ncc2C(F)(F)F)c1,0%,4%,0%,17%,51%,0%,0%,0%,11%,36%,0%,99.4%,0%,2%,13%,0%,0%,95.6%,98.3%,85%
N#CC1(c2cccc(C(=O)Nc3cccc(Oc4ccc5nc(NC(=O)C6CC6)sc5n4)c3)c2)CC1,0%,7%,0%,0%,0%,0%,0%,44%,13%,3%,0%,0%,98.6%,99.2%,0%,6%,5%,2%,7%,0%
Cn1cc(-c2ccc3c(c2)CCN3C(=O)Cc2cc(F)cc(C(F)(F)F)c2)c2c(N)ncnc21 [GSK2635225],22%,12%,15%,2%,0%,0%,21%,6%,19%,3%,0%,0%,100%,85%,23%,0%,0%,0%,0%,4%
COC(=O)Nc1nc2cc(Oc3ccc(NC(=O)Nc4cccc(SC)c4)cc3)ccc2[nH]1.Cl [GW697999],6%,0%,1%,0%,0%,0%,0%,43%,1%,21%,6%,29%,100%,98.7%,32%,0%,0%,8%,0%,12%
Cc1ccc(NC(=O)c2ccnc(N3CCCCC3)c2)cc1-c1ccc(C(=O)NCC2CC2)cc1 [GW775610],0%,20%,0%,0%,0%,25%,100%,0%,12%,0%,0%,4%,99%,93.6%,5%,0%,0%,0%,0%,40%
Fc1cc(Cl)ccc1Nc1ccnc2cc(-c3ccc(CN4CCSCC4)o3)ccc12 [GW560106],0%,0%,14%,0%,100%,0%,0%,0%,11%,7%,0%,42%,96.1%,69%,46%,0%,8%,23%,0%,0%
CCNc1nccc(-c2c(-c3ccc(F)cc3)ncn2C2CCN(C)CC2)n1,7%,1%,0%,44%,17%,100%,24%,15%,10%,13%,0%,5%,70%,4%,0%,8%,0%,16%,0%,0%
CN(c1ccc(F)c(NC(=O)c2cccc(OC(C)(C)C#N)c2Cl)c1)c1ccc2nc(NC(=O)C3CC3)sc2n1,0%,12%,0%,35%,10%,13%,4%,0%,4%,0%,0%,0%,100%,97%,2%,14%,0%,0%,0%,0%
Cc1cc(-c2c(-c3ccc(F)cc3)ncn2CCCN2CCOCC2)nc(N)n1 [SB-222517],0%,8%,0%,0%,0%,0%,0%,21%,38%,40%,2%,0%,0%,21%,0%,0%,16%,13%,15%,0%
